PubChem BioAssay (Tox21)
Records with an inconclusive call do not appear. Where a call stands in place of a potency, no number is given. Active and inactive are the calls of the source. Unless noted, the call rests on the fitted dose curve; in most records, active means well fitted curve in the direction sought with a large enough effect in the repeat runs; inconclusive means weak or mixed curves; inactive means no such curve, though single readings can be large; an effect the other way counts as inactive or inconclusive.

Legend:
[1] = qHTS assay to identify small molecule agonists of the estrogen receptor alpha (ER-alpha) signaling pathway in the presence of an antagonist - cell viability counter screen (AID 1259386);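 further: series mostly up to about 92 µM; cells exposed to compounds for 22 h at 37 °C before the viability read; nearly all actives have a fitted effect of over 30% in size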
How it was run: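 Cytotoxicity was measured in parallel with the ERE-luciferase agonist screen, in the same wells. The cells were VM7Luc4E2, which endogenously express ER-alpha, and treatment was with compounds plus 10.0nM ICI-182,780 for 22hr.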

[2] = target: Progesterone receptor (Homo sapiens) (UniProt P06401); assay: qHTS assay to identify small molecule agonists of the progesterone receptor (PR) signaling pathway (AID 1346784; calls by dose curve; further: nearly all actives have a fitted effect of over 30% in size; further: potency means the concentration at half of the fitted maximal effect)
Progesterone receptor (Homo sapiens), sequence (P06401 whole entry, looked up): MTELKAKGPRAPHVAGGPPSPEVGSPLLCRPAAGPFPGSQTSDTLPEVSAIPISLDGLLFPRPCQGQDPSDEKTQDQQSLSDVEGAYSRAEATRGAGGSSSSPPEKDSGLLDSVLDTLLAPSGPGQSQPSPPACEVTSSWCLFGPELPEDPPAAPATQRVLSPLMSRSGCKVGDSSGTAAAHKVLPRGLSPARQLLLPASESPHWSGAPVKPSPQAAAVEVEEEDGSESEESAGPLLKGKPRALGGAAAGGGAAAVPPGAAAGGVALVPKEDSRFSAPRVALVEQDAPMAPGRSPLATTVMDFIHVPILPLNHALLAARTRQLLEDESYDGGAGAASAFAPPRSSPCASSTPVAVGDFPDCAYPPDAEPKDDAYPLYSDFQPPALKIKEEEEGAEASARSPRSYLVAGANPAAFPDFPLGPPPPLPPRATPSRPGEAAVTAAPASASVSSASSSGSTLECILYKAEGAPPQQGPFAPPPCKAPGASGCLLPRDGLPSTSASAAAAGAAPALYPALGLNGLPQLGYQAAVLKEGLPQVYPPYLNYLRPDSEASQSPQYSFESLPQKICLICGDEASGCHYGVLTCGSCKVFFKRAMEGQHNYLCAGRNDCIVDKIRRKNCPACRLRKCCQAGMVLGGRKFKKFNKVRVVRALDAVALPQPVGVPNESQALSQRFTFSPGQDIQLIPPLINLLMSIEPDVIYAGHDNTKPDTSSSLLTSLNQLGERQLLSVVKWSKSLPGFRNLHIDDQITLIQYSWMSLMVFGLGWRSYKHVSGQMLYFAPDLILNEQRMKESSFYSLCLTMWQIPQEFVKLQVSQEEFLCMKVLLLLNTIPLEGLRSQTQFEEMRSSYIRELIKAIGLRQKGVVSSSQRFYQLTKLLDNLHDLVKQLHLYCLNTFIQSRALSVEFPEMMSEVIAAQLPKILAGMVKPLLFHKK
How it was run: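 HEK 293T PR-UAS-bla reporter cells, 2% charcoal-stripped FBS; 6 hr settle at 37C/5% CO2, compound (DMSO) 16 hr, LiveBLAzer B/G FRET substrate 2 hr RT, fluorescence intensity read.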

[3] = target: Progesterone receptor (Homo sapiens) (UniProt P06401); assay: qHTS assay to identify small molecule antagonists of the progesterone receptor (PR) signaling pathway (AID 1346795; active means well fitted inhibition curve with a large enough effect in the signal ratio in the repeat runs, not every such curve was filed as active; the % refers to the signal ratio; further: potency means the concentration at half of the fitted maximal effect)
How it was run: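 Beta-lactamase reporter, HEK293T PR-UAS-bla line; 2% charcoal-stripped FBS; 6 hr pre-incubation, 37C/5% CO2. Compound + R5020 1 nM final, 16 hr. LiveBLAzer B/G FRET substrate, 2 hr RT; fluorescence intensity read.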

[4] = qHTS assay to identify small molecule antagonists of the progesterone receptor (PR) signaling pathway - cell viability counter screen (AID 1346798); further: series mostly up to about 92 µM; nearly all actives have a fitted effect of over 50% in size
How it was run: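 Luminescence readout (CellTiter-Glo, 30 min, RT) of viability in PR-UAS-bla HEK293T cells exposed to compound and R5020 agonist for 16 hr at 37C, 5% CO2; run in the same wells as the beta-lactamase reporter read.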

[5] = qHTS assay to identify small molecule agonists of the progesterone receptor (PR) signaling pathway - cell viability counter screen (AID 1346799; calls by dose curve; further: nearly all actives have a fitted effect of over 45% in size)
How it was run: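 HEK293T PR-UAS-bla, 3,000 cells/well, 2% charcoal-stripped FBS; 6 h settle, compound 16 h at 37C/5% CO2; LiveBLAzer 2 h RT, then CellTiter-Glo 30 min RT, luminescence read.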

[6] = qHTS assay to identify small molecule antagonists of the TGF-beta/Smad signaling pathway - cell viability counter screen (AID 1346824); further: nearly all actives have a fitted effect of over 50% in size
How it was run: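 SBE-bla HEK 293T cells, incubated overnight, then compound plus 0.25 ng/mL TGF-beta1 (stock added) for 5 hr at 37 C. Viability was read in the same wells by CellTiter-Glo luminescence after 30 min at room temperature.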

[7] = qHTS assay to identify small molecule agonists of the TGF-beta/Smad signaling pathway - cell viability counter screen (AID 1346829); further: top concentration of the series differs between compounds; nearly all actives have a fitted effect of over 45% in size
How it was run: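 Same-well cytotoxicity: CellTiter-Glo added after the 2 hr room-temperature beta-lactamase substrate step, luminescence measured 30 min later; cells had 5 hr of compound at 37 C.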

[8] = qHTS assay to identify small molecule agonists of the TGF-beta/Smad signaling pathway (AID 1346859; active means well fitted activation curve with a large enough effect in the signal ratio in the repeat runs, not every such curve was filed as active; the % refers to the signal ratio; further: series mostly up to about 77 µM)
How it was run: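 Read-out: fluorescence at 460 and 530 nm (405 nm excitation) after a 2 hr room-temperature incubation with beta-lactamase FRET substrate. SBE-bla HEK 293T cells had been treated with test compounds for 5 hr at 37 C.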

[9] = target: Thyrotropin-releasing hormone receptor (Homo sapiens) (UniProt P34981); assay: qHTS assay to identify small molecule antagonists of the thyrotropin-releasing hormone receptor (TRHR) signaling pathway (AID 1346877; active means well fitted inhibition curve with a large enough effect in the repeat runs, not every such curve was filed as active; further: series mostly up to about 51 µM)
Thyrotropin-releasing hormone receptor (Homo sapiens), sequence (P34981 whole entry, looked up): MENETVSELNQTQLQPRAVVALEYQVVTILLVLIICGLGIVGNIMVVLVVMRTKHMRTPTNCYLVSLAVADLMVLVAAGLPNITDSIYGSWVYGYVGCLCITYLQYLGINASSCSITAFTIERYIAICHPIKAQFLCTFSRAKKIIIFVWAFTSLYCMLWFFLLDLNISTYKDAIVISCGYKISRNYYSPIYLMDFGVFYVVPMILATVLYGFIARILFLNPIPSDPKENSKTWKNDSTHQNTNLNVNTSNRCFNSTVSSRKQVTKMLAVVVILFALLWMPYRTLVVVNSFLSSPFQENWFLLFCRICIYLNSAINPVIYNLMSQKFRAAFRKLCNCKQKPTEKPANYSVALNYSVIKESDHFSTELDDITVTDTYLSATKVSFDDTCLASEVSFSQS
How it was run: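 Antagonism is measured as suppression of the calcium response to 1 nM TRH in TRHR-HEK293 cells that have been dye-loaded for 2 h at 37 °C after overnight plating. Each compound is tested at 15 concentrations in triplicate.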

[10] = target: Thyrotropin-releasing hormone receptor (Homo sapiens) (UniProt P34981); assay: qHTS assay to identify small molecule agonists of the thyrotropin-releasing hormone receptor (TRHR) signaling pathway (AID 1346891; calls by dose curve;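 further: HEK293 cells expressing TRHR with calcium dye readout; series mostly up to about 58 µM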)
How it was run: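 HEK293/TRHR cells, 1500 per well, 18 h 37 °C; Ca dye 2 h 37 °C; pin-tool compound addition (agonist mode); kinetic fluorescence 3 min, 1 s reads; 15 concentrations, triplicate.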

Row | Compound | Potency [1] | Potency [2] | Potency [3] | outcome [4] | outcome [5] | outcome [6] | outcome [7] | outcome [8] | outcome [9] | outcome [10]
1 | Clc1ccccn1 | inactive | inactive | inactive | inactive | inactive | inactive | inactive | inactive | inactive | –
2 | NC(=S)NNC(N)=S | inactive | inactive | inactive | inactive | inactive | inactive | inactive | inactive | inactive | –
3 | CC(=O)OCCOC(C)=O | inactive | inactive | inactive | inactive | inactive | inactive | inactive | inactive | inactive | inactive
4 | CCCCCCC=O | inactive | inactive | inactive | inactive | inactive | inactive | inactive | inactive | inactive | –
5 | OC1C(O)C(O)C(O)C(O)C1O (stereo not drawn) | inactive | inactive | inactive | inactive | inactive | inactive | inactive | inactive | inactive | inactive
6 | CC(C)(C)c1cc(Cc2cc(C(C)(C)C)c(O)c(C(C)(C)C)c2)cc(C(C)(C)C)c1O | inactive | inactive | inactive | inactive | inactive | inactive | inactive | inactive | inactive | inactive
7 | CCCCCCCCCCCCCCCC(=O)OC(C)C | inactive | inactive | inactive | inactive | inactive | inactive | inactive | inactive | inactive | –
8 | COc1ccc(C)cc1N | inactive | inactive | inactive | inactive | inactive | inactive | inactive | inactive | inactive | –
9 | C=C(C)C(=O)OCC(C)C | inactive | inactive | inactive | inactive | inactive | inactive | inactive | inactive | inactive | inactive
10 | CCO[Si](CCC#N)(OCC)OCC | inactive | inactive | inactive | inactive | inactive | inactive | inactive | inactive | inactive | –
11 | Cc1ccc(S(=O)(=O)N=C=O)cc1 | inactive | inactive | inactive | inactive | inactive | inactive | inactive | inactive | inactive | inactive
12 | O=C1C(c2[nH]c3ccccc3c2O)=Nc2ccccc21 | inactive | inactive | inactive | inactive | inactive | inactive | inactive | inactive | inactive | inactive
13 | CCCCCCO | inactive | inactive | inactive | inactive | inactive | inactive | inactive | inactive | inactive | inactive
14 | CC(=O)CCC=C(C)C | inactive | inactive | inactive | inactive | inactive | inactive | inactive | inactive | inactive | –
15 | C=CC(=O)OCCC(=O)O | inactive | inactive | inactive | inactive | inactive | inactive | inactive | inactive | inactive | –
16 | CCO[Si](CCCN)(OCC)OCC | inactive | inactive | inactive | inactive | inactive | inactive | inactive | inactive | inactive | inactive
17 | CN1C(=O)CC[C@H]1c1cccnc1 | inactive | inactive | inactive | inactive | inactive | inactive | inactive | inactive | inactive | –
18 | COCCCN | inactive | inactive | inactive | inactive | inactive | inactive | inactive | inactive | inactive | inactive
19 | Nc1nc(N)nc(-c2ccccc2)n1 | inactive | inactive | inactive | inactive | inactive | inactive | inactive | inactive | inactive | inactive
20 | O=C(O)c1ccc(C(=O)O)c(C(=O)O)c1 | inactive | inactive | inactive | inactive | inactive | inactive | inactive | inactive | inactive | inactive
21 | C=Cc1ccc(C)cc1 | inactive | inactive | inactive | inactive | inactive | inactive | inactive | inactive | inactive | inactive
22 | CC(C)OP(=O)(CP(=O)(OC(C)C)OC(C)C)OC(C)C | inactive | inactive | inactive | inactive | inactive | inactive | inactive | inactive | inactive | inactive
23 | O=S(=O)(O)c1ccccc1 | inactive | inactive | inactive | inactive | inactive | inactive | inactive | inactive | inactive | inactive
24 | CC(=O)c1ccc(O)cc1 | inactive | inactive | inactive | inactive | inactive | inactive | inactive | inactive | inactive | inactive
25 | CC1(C)CC(N)CC(C)(CN)C1 (stereo not drawn) | inactive | inactive | inactive | inactive | inactive | inactive | inactive | inactive | inactive | inactive
26 | CCCOC(=O)c1ccccc1 | inactive | inactive | inactive | inactive | inactive | inactive | inactive | inactive | inactive | inactive
27 | NCCCCCCN | inactive | inactive | inactive | inactive | inactive | inactive | inactive | inactive | inactive | inactive
28 | CN(C)c1ccc(Cc2ccc(N(C)C)cc2)cc1 | inactive | inactive | inactive | inactive | – | inactive | inactive | inactive | inactive | –

Row | Compound | Potency [1] | Potency [2] | Potency [3] | outcome [4] | outcome [5] | outcome [6] | outcome [7] | outcome [8] | outcome [9] | outcome [10]
29 | CC(CCO)CC(C)(C)C (stereo not drawn) | inactive | inactive | inactive | inactive | inactive | inactive | inactive | inactive | inactive | inactive
30 | Cc1ccc([N+](=O)[O-])cc1S(=O)(=O)O | inactive | inactive | inactive | inactive | inactive | inactive | inactive | inactive | inactive | inactive
31 | CCOC(=O)c1ccc(N)cc1 | inactive | inactive | – | inactive | inactive | inactive | inactive | inactive | inactive | –
32 | O=C(OCC1CCC2OC2C1)C1CCC2OC2C1 (stereo not drawn) | – | inactive | inactive | inactive | inactive | inactive | inactive | inactive | – | –
33 | CC(C)c1cccc(C(C)C)c1 | inactive | – | – | inactive | inactive | inactive | inactive | inactive | – | –
34 | CC(=O)Oc1ccc(C)cc1 | inactive | inactive | inactive | inactive | inactive | inactive | inactive | inactive | inactive | inactive
35 | CCCCOC(=O)c1ccc(N)cc1 | inactive | inactive | – | inactive | inactive | inactive | inactive | inactive | inactive | –
36 | CC1(C)NC(=O)NC1=O | inactive | – | – | inactive | inactive | inactive | inactive | inactive | inactive | –
37 | CN(C)CCOC(=O)COc1ccc(Cl)cc1 | inactive | inactive | inactive | inactive | inactive | inactive | inactive | inactive | inactive | inactive
38 | CCCCCCCC=O | inactive | inactive | inactive | inactive | inactive | inactive | inactive | inactive | inactive | inactive
39 | C[Si]1(C)O[Si](C)(C)O[Si](C)(C)O[Si](C)(C)O1 | inactive | inactive | inactive | inactive | inactive | inactive | inactive | inactive | inactive | inactive
40 | C=CC[N+](C)(C)CC=C | inactive | inactive | inactive | inactive | inactive | inactive | inactive | inactive | inactive | inactive
41 | CCc1ccccc1CC | inactive | inactive | inactive | inactive | inactive | inactive | inactive | inactive | inactive | inactive
42 | CCCCC(C=O)CC (stereo not drawn) | inactive | inactive | inactive | inactive | inactive | inactive | inactive | inactive | inactive | inactive
43 | CC(O)CC(C)(C)O (stereo not drawn) | inactive | inactive | inactive | inactive | inactive | inactive | inactive | inactive | inactive | inactive
44 | CC(C)CC(=O)CC(C)CC(C)C (stereo not drawn) | inactive | inactive | inactive | inactive | inactive | inactive | inactive | inactive | inactive | inactive
45 | COc1ccccc1OCC(O)CO (stereo not drawn) | inactive | inactive | inactive | inactive | inactive | inactive | inactive | inactive | inactive | inactive
46 | CCCCCC(=O)O | inactive | inactive | inactive | inactive | inactive | inactive | inactive | inactive | inactive | inactive
47 | O=C1c2ccccc2CCc2ccccc21 | inactive | inactive | 27.9 µM (active) | inactive | inactive | inactive | inactive | inactive | inactive | inactive
48 | COc1ccc([N+](=O)[O-])cc1N | – | inactive | inactive | inactive | inactive | inactive | inactive | inactive | – | –
49 | CC(C)(Oc1ccc(CCNC(=O)c2ccc(Cl)cc2)cc1)C(=O)O | inactive | inactive | inactive | inactive | inactive | inactive | inactive | inactive | inactive | inactive
50 | Cc1ccc2ncccc2c1 | inactive | inactive | inactive | inactive | inactive | inactive | inactive | inactive | inactive | inactive
51 | C=CCc1ccc(OC)c(OC)c1 | inactive | – | – | inactive | inactive | inactive | inactive | inactive | – | –
52 | C[C@]12CCC(=O)C=C1CC[C@@H]1[C@@H]2[C@@H](O)C[C@@]2(C)[C@H]1CC[C@]2(O)C(=O)CO | inactive | 30.9 µM (active) | – | inactive | inactive | inactive | inactive | inactive | inactive | –
53 | C[C@]12CC[C@@H]3c4ccc(O)cc4CC[C@H]3[C@@H]1C[C@@H](O)[C@@H]2O | inactive | inactive | – | inactive | inactive | inactive | inactive | inactive | – | –
54 | OCc1ccccc1 | inactive | inactive | inactive | inactive | inactive | inactive | inactive | inactive | inactive | inactive
55 | CCOCCOCCOCCO | inactive | inactive | inactive | inactive | inactive | inactive | inactive | inactive | inactive | inactive
